Assay outcomes: PubChem, Johns Hopkins Ion Channel Center
A selection: hits, their analogues and other compounds. The true share with any hit is near 1.6%.
KCNQ2 pot: potentiators of rat KCNQ2 potassium channel; CHO-K1 KCNQ2, FluxOR thallium flux fluorescence; stronger effect = higher value; Potassium voltage-gated channel subfamily KQT member 2 (Rattus norvegicus), O88943; AID 2239, 2010; hit rate 0.54% among 310,000; B-score at 10 µM;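 active = fluorescence ratio B-score at least 3 SD of library B-scores, with initial fluorescence B-score within 3 of them, cut at about 5.3 in these data; same plate scores as AID 2156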;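 also: B-score of peak minus minimum over baseline fluorescence ratio after K+ and Tl+ stimulus; positive B-score means potentiation of KCNQ2 with more thallium influx and brighter signal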
Target sequence (O88943 whole entry, looked up): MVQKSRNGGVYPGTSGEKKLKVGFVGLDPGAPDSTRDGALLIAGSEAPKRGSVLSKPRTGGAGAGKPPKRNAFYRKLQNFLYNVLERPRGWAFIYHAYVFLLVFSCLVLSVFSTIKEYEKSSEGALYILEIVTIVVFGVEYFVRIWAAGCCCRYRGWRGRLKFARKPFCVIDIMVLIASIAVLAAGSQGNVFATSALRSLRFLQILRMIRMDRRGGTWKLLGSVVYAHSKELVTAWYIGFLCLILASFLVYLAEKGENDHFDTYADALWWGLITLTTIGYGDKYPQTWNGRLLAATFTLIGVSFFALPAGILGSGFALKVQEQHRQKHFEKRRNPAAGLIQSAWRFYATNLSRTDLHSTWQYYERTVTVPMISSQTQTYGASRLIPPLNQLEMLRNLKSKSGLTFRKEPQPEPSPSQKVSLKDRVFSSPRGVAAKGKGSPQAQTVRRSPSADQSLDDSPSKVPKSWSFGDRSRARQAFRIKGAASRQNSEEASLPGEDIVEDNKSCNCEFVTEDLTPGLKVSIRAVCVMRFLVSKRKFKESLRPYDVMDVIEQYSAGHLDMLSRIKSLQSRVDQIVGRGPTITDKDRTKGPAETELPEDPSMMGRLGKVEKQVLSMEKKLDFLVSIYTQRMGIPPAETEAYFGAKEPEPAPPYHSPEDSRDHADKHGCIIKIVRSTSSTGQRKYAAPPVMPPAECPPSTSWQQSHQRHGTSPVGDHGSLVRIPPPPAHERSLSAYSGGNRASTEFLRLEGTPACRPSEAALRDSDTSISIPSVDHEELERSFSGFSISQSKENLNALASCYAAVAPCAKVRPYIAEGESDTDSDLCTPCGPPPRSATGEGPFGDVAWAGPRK
KCNQ2 inh: rat KCNQ2 potassium channel inhibitors, primary screen, cell-based, CHO-K1, FluxOR thallium flux, B-score. Potassium voltage-gated channel subfamily KQT member 2 (Rattus norvegicus), O88943. 20 min; stronger effect = lower value. B-score at 10 µM. hit rate 1.1% among 310,000. AID 2156, 2009;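 active = fluorescence ratio B-score at most minus 3 library SDs, with starting brightness B-score within 2 library SDs, cut at about -5.5 in these data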
Kir21 confirm: mouse Kir2.1 channel blockers, retest, confirmation, cell-based, FluxOR thallium flux, duplicate | Kir2.1-expressing cells, FluxOR thallium flux fluorescence; stronger effect = lower value | Tl flux remaining, % of negative control (stronger effect = lower value), % at 10 µM | hit rate 41% among 2,300 | shares compounds with KCNQ2 pot;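 active = Primary-screen hit whose thallium flux fell at least 3 control SD below untreated wells in both duplicates, with normal baseline fluorescence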;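 also: 0% = blank wells without stimulus and 100% = stimulated no-compound controls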
HEK293 ctr: alters thallium flux in parental HEK293 cells, Kir2.1 counter-screen; shares compounds with KCNQ2 pot; FluxOR thallium flux fluorescence; 0% = unstimulated blank wells; FluxOR signal as % of negative control (100 = no effect), % at 10 µM; hit rate 19% among 2,300;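 active = dye signal at least 3 control SD above or below untreated wells in both duplicates, raw fluorescence within 3, either direction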;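 also: percent is based on the flux ratio of peak minus minimum fluorescence over baseline F0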
CHO-K1 ctr: nonspecific thallium flux increase in parental CHO-K1, confirmation, counter-screen for KCNQ2 potentiator project, cell-based, FluxOR thallium flux, duplicate | activity increase over 3SD of controls, % at 10 µM | hit rate 43% among 1,200 | parental CHO-K1 cells, FluxOR thallium flux fluorescence; zero = vehicle mean+3SD, 100% = vehicle-minus-blank window | shares compounds with KCNQ2 pot;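 active = signal rise of at least 3 SD above the untreated control mean, in both duplicate wells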;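 also: counter screen of KCNQ2 potentiator hits so any rise reflects channel-independent effects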
KCNQ1 sel pot: human KCNQ1 channel potentiation off-target, confirmation, selectivity assay for KCNQ2 potentiator project, cell-based, CHO, FluxOR thallium flux; shares compounds with KCNQ2 pot; CHO KCNQ1 stable, FluxOR thallium flux fluorescence; beyond 3SD, as % of vehicle-control signal; activation over 3SD threshold, % at 10 µM; hit rate 28% among 1,200;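 active = fluorescence ratio rise of at least 3 SD of vehicle wells above their mean, in both replicate wells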;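 also: 0% = vehicle mean plus 3 SD and 100% = vehicle minus unstimulated blank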
KCNQ2 pot conf: rat KCNQ2 channel potentiators, confirmation, cell-based, CHO, FluxOR thallium flux, duplicate | AID 2287, 2010 | shares compounds with KCNQ2 pot | CHO-KCNQ2 cells, FluxOR thallium flux fluorescence | hit rate 68% among 1,200 | potentiation, less the hit threshold, % at 10 µM;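 active = fluorescence ratio rising 3 SD or more over the vehicle control mean in both replicates, plus primary screen hit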;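 also: peak minus minimum thallium fluorescence divided by baseline after K/Tl stimulus; 0% = vehicle mean plus 3 SD and 100% = vehicle minus unstimulated blank difference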
Kir21 spec: mouse Kir2.1 channel activation off-target, confirmation, selectivity assay for KCNQ2 potentiator project, cell-based, HEK293, FluxOR thallium flux; shares compounds with KCNQ2 pot; HEK293 Kir2.1, FluxOR thallium flux fluorescence; hit rate 2% among 1,200; AID 2345, 2010; activity over 3SD threshold, % at 10 µM;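 active = fluorescence ratio rise of at least 3 SD above the vehicle-control mean, seen in both replicates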;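 also: 0% = vehicle mean plus 3 SD and 100% = vehicle minus no-stimulus blank window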
KCNQ2 W236L MoA: potentiators of retigabine-insensitive KCNQ2 W236L, mechanism study for KCNQ2 potentiator project, cell-based, rat KCNQ2 W236L, CHO, automated patch clamp; shares compounds with KCNQ2 pot; automated patch clamp current; current increase over 3SD of negative controls (%), stronger effect = higher value, % at 25 µM; hit rate 10% among 940;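 active = current increase at least 3 SD of the untreated controls above them in both duplicate recordings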
* hit, by the source's call; i = inactive; nt = not tested or not shown.

SMILES	KCNQ2 pot	KCNQ2 inh	Kir21 confirm	HEK293 ctr	others
Cn1c(=O)c2c(nc(CN3CCc4ccccc4C3)n2Cc2ccc(F)cc2)n(C)c1=O	nt	i	nt	nt
Cc1ccc2[nH]c(C(=O)N3CCOCC3)cc2c1	nt	i	nt	nt
COc1ccc(CNCC(O)COc2ccc(C)cc2[N+](=O)[O-])cc1 (configuration not stated)	nt	i	26%*	i
O=C(Cc1cccc(F)c1)Nc1ccc2c(c1)CCC2	5.5*	i	i	i	CHO-K1 ctr=3.6*;KCNQ1 sel pot=-13;KCNQ2 pot conf=21*;Kir21 spec=-25;KCNQ2 W236L MoA=i
CCCC/C(O)=C1\C(=O)CCCC1=NCCc1c(C)[nH]c2ccccc12	nt	i	nt	nt
CCc1nc2sc3c(c2c(=S)[nH]1)CC(C)(C)OC3	1.3	i	nt	nt
CCN(C(=O)CSc1ncnc2sc(C)c(C)c12)C1CCS(=O)(=O)C1 (configuration not stated)	nt	i	nt	nt
CCc1ccc(OCC(=O)NCc2ccco2)c(Br)c1	7.8*	i	i	i	CHO-K1 ctr=-25;KCNQ1 sel pot=-14;KCNQ2 pot conf=22*;Kir21 spec=-21;KCNQ2 W236L MoA=i
COCCNC(=O)[C@@]1(C)C=C[C@@H](Cc2ccccc2)N1C(=O)c1ccccc1	0.24	i	nt	nt
CCCCCCC/C(C)=N/NC(=O)CC(=O)NCCc1ccccc1	5.6*	i	i	i	CHO-K1 ctr=7.3*;KCNQ1 sel pot=-16;KCNQ2 pot conf=-24;Kir21 spec=-36
Cc1cc(C)c(O)c(NC(=S)NC(=O)Cc2ccccc2)c1	nt	i	nt	nt
CCc1noc(C)c1C(=O)OCC(=O)c1ccccc1OC	nt	i	nt	nt
COc1cc2c(cc1OC)CN(C(=O)C(CCSC)NS(=O)(=O)c1ccc(C)cc1)CC2 (configuration not stated)	1	i	nt	nt
O=C(CC(C(=O)O)c1cccc(Cl)c1Cl)c1ccccc1 (configuration not stated)	0.01	i	nt	nt
CNC(=S)N/N=C/C1=CCC2CC1C2(C)C (configuration not stated)	1.4	i	nt	nt
COc1ccc(CNn2c(-c3cccc(C)c3)nc3ccccc3c2=O)cc1OC	nt	i	nt	nt
CCC(=O)OCc1c(C(F)(F)F)nn(C)c1Sc1ccc(F)cc1	nt	i	48%*	i
COc1ccc(CCNc2ncnc3sc(C)cc23)cc1OC	nt	i	65%*	i
Cc1cc(C)cc(OCC(=O)OCC(=O)N(C)CC(=O)Nc2ccc(F)cc2)c1	8.3*	i	i	i	CHO-K1 ctr=18*;KCNQ1 sel pot=-8;KCNQ2 pot conf=19*;Kir21 spec=-36;KCNQ2 W236L MoA=i
COCCn1ccc2c(OCC(=O)NCc3ccc(C)cc3)cccc2c1=O	nt	i	nt	nt
N#CCC(=O)Nc1ccc(C(=O)NCc2cccc(Cl)c2)cc1	0.62	i	nt	nt
CN(Cc1ccccc1)S(=O)(=O)c1ccc(Cl)c(C(=O)NCCCN2CCOCC2)c1	0.01	i	nt	nt
CCc1ccc(S(=O)(=O)/N=C2\C=C(Nc3ccc(C(=O)O)cc3)C(=O)c3ccccc32)cc1	3.1	i	nt	nt
COc1ccccc1N1CCN(C(=O)NCc2cccc(C(F)(F)F)c2)CC1	7*	i	i	i	CHO-K1 ctr=-2;KCNQ1 sel pot=-10;KCNQ2 pot conf=-5;Kir21 spec=-16;KCNQ2 W236L MoA=i
COc1cc(/C=N/NC(=O)c2cccc([N+](=O)[O-])c2)cc(OC)c1O	1.9	i	nt	nt
SMILES	KCNQ2 pot	KCNQ2 inh	Kir21 confirm	HEK293 ctr	others
O=C(Nc1nnc(-c2ccc3c(c2)CCCC3)o1)c1ccccc1	7.1*	i	i	289%*	CHO-K1 ctr=-10;KCNQ1 sel pot=-14;KCNQ2 pot conf=8.6*;Kir21 spec=-26;KCNQ2 W236L MoA=i
COCCn1c(=S)[nH]c2sc3c(c2c1=O)CCC(C)C3 (configuration not stated)	16*	i	i	i	CHO-K1 ctr=0;KCNQ1 sel pot=3.6*;KCNQ2 pot conf=71*;Kir21 spec=11*;KCNQ2 W236L MoA=i
O=C(OC1CCCCC1)c1ccc(NC(=O)c2ccco2)cc1	2.4	i	nt	nt
CCCn1cc(CN2CCC(n3nccc3NC(=O)c3ccccc3)CC2)c(C)n1	0.46	i	nt	nt
CC(=O)N1c2ccc(S(=O)(=O)N3CCC(C(=O)NCc4ccccc4Cl)CC3)cc2CC1C (configuration not stated)	nt	i	nt	nt
CCc1c(C)nc(SCC(=O)N2CCCCC2C)[nH]c1=O (configuration not stated)	5.5*	i	i	i	CHO-K1 ctr=20*;KCNQ1 sel pot=-16;KCNQ2 pot conf=-26;Kir21 spec=-34
CNc1nc(-c2c(C)n(C)c3ccc(OC)cc23)cs1	nt	i	nt	nt
CC12CCC(=O)N1C(C(=O)NCCc1ccccc1)CS2 (configuration not stated)	nt	i	nt	nt
Cc1cc(-c2ccc(S(=O)(=O)N(C)Cc3ccccc3)cc2)on1	nt	i	nt	nt
Cc1ccc(C#CC[N+]2(CC#Cc3ccc(C)cc3)CCCCC2)cc1	nt	i	nt	nt
O=C(NC(=S)NCc1ccccc1)c1ccc(Br)o1	13*	i	i	330%*	CHO-K1 ctr=-11;KCNQ1 sel pot=-19;KCNQ2 pot conf=53*;Kir21 spec=-31;KCNQ2 W236L MoA=i
Cc1cc(C)n(-c2nc(NCCN(C)C)c3c4c(sc3n2)COC(C)(C)C4)n1	1.7	i	nt	nt
Cc1ccc(C(=O)Nc2ccc3c(c2)CCC3)cc1	0.92	i	nt	nt
CCc1c(C)nc(SCC(=O)N2C(C)CCCC2C)[nH]c1=O (configuration not stated)	0.11	i	nt	nt
COc1cc(OC)c(C(=O)OC(C)C(=O)Nc2cccc(C(F)(F)F)c2)cc1OC (configuration not stated)	0.01	i	nt	nt
COc1ccc(NC(=O)CSCC(=O)Nc2cc(Cl)ccc2N2CCCC2)cc1	7.1*	i	i	i	CHO-K1 ctr=-7;KCNQ1 sel pot=66*;KCNQ2 pot conf=6.3*;Kir21 spec=-44;KCNQ2 W236L MoA=i
COc1ccc(C2CCCN2CC(O)COc2ccccc2C(C)C)cc1 (configuration not stated)	-6.6	-6.6*	30%*	i
